Results from PubChem BioAssay (EPA / NIEHS).
Values joined by “and” are separate entries in the source; they are usually repeats but may differ in a detail not shown here. Equal entries are not always repeated. Inconclusive results are not listed. More than one record can exist for a structure, and the calls need not agree. Active and inactive are the calls of the source. The calls were made as follows: active = hit-call score of the fitted dose curve at least 0.9, where 1 is the maximum; inconclusive = response in the unintended direction; inactive = score below 0.9.

Legend:
[1] = target: D(1A) dopamine receptor (Homo sapiens) (UniProt P21728); assay: NVS_GPCR_hDRD1: NovaScreen (NVS) G Protein-Coupled Receptor Assay for human Dopamine Receptor D1 (DRD1) (AID 2283269)
How it was run: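 Cell-free radioligand binding to human DRD1 from HEK293 membranes, read 1 h after dosing by filter-based scintillation counting. Loss of signal versus DMSO baseline marks displacement. Primary screen at 25 uM single concentration in duplicate; actives followed up in concentration series.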

[2] = target: human Thromboxane A2 Receptor (TXA2), TBXA2R (gene 6915) (UniProt P21731); assay: NVS_GPCR_hTXA2: NovaScreen (NVS) G Protein-Coupled Receptor Assay for human Thromboxane A2 Receptor (TXA2) (AID 2283282);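 also: actives reduce bound radioligand signal relative to DMSO baseline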
How it was run: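 Filter scintillation counting of bound radioligand, human platelet protein, 1 h exposure. Single-concentration duplicates (25 uM) first, concentration-response follow-up for actives. Binding loss scored against DMSO baseline.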

[3] = target: human Neurokinin, NK2 Receptor, TACR2 (gene 6865) (UniProt P21452); assay: NVS_GPCR_hNK2: NovaScreen (NVS) G Protein-Coupled Receptor Assay for human Neurokinin, NK2 Receptor (AID 2283278);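 also: actives reduce bound radioligand signal relative to DMSO baseline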
How it was run: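 CHO-derived membrane protein, radioligand displacement, filter scintillation read at 4 h post-dose. Single-point 25 uM in duplicate, then concentration series for actives; DMSO as negative control.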

[4] = target: human Dopamine Receptor D2 (DRD2), DRD2 (gene 1813) (UniProt P14416); assay: NVS_GPCR_hDRD2s: NovaScreen (NVS) G Protein-Coupled Receptor Assay for human Dopamine Receptor D2 (DRD2) (AID 2283266)
How it was run: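 Radioligand displacement used human DRD2 membranes extracted from CHO cells and was read by filter-based scintillation counting after 1.5 hours. Primary screening was in duplicate at 25 uM. Loss of signal versus DMSO was fitted, with concentration series in follow-up.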

[5] = target: human Leukotriene B4 Receptor 1 (LTB4-BLT1), LTB4R (gene 1241) (UniProt Q15722); assay: NVS_GPCR_hLTB4_BLT1: NovaScreen (NVS) G Protein-Coupled Receptor Assay for human Leukotriene B4 Receptor 1 (LTB4-BLT1) (AID 2283271)
How it was run: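 Radioligand displacement binding on receptor extracted from human neutrophils, cell-free, 1 h after dosing; filter-based scintillation counting. Primary screen in duplicate at 25 uM, actives retested in concentration-response up to 50 uM; loss of signal versus DMSO.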

[6] = target: Muscarinic acetylcholine receptor M2 (Homo sapiens) (UniProt P08172); assay: NVS_GPCR_hM2: NovaScreen (NVS) G Protein-Coupled Receptor Assay for human Muscarinic, M2 Receptor (AID 2283273)
How it was run: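 CHO membrane prep, radioligand + test compound, 1 h; filtration, scintillation count. Screen 25 uM duplicate → conc. series for actives. Readout: decrease in binding vs DMSO control.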

[7] = target: human Muscarinic, M4 Receptor, CHRM4 (gene 1132) (UniProt P08173); assay: NVS_GPCR_hM4: NovaScreen (NVS) G Protein-Coupled Receptor Assay for human Muscarinic, M4 Receptor (AID 2283274)
How it was run: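 Cell-free radioligand displacement using CHO-derived human M4 receptor protein, 1 h after dosing; bound radioactivity by filtration and scintillation counting. Primary screen single 25 uM duplicate, actives followed in concentration series.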

[8] = target: Muscarinic acetylcholine receptor M5 (Homo sapiens) (UniProt P08912); assay: NVS_GPCR_hM5: NovaScreen (NVS) G Protein-Coupled Receptor Assay for human Muscarinic, M5 Receptor (AID 2283275)
How it was run: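 Radioligand displacement on CHO-derived membrane preparations, 1 h, filter-based scintillation counting. Single-concentration duplicate screen at 25 uM; hits (e.g. 30% inhibition) retested in singleton concentration-response up to 50 uM. Loss of binding fitted versus DMSO.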

[9] = target: human Neuropeptide Receptor Y1 (NPY1), NPY1R (gene 4886) (UniProt P25929); assay: NVS_GPCR_hNPY1: NovaScreen (NVS) G Protein-Coupled Receptor Assay for human Neuropeptide Receptor Y1 (NPY1) (AID 2283276)
How it was run: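 Cell-free radioligand binding using receptor extracted from SK-N-MC cells, 1 h incubation, filter-based scintillation counting. Primary screen single concentration 25 uM in duplicate; actives followed in concentration series. Loss of bound signal scored versus DMSO.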

[10] = target: human Opioid Receptor Delta 1 (Opiate D1), OPRD1 (gene 4985) (UniProt P41143); assay: NVS_GPCR_hOpiate_D1: NovaScreen (NVS) G Protein-Coupled Receptor Assay for human Opioid Receptor Delta 1 (Opiate D1) (AID 2283280)
How it was run: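 Radioligand displacement on membranes from CHO cells expressing the receptor, read by filter scintillation counting 1 h after dosing. Duplicate single-point screen at 25 uM, then concentration series for actives; loss of signal versus DMSO.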

[11] = target: human Orphanin, Opioid Related Nociceptin Receptor 1 (ORL1), OPRL1 (gene 4987) (UniProt P41146); assay: NVS_GPCR_hORL1: NovaScreen (NVS) G Protein-Coupled Receptor Assay for human Orphanin, Opioid Related Nociceptin Receptor 1 (ORL1) (AID 2283283)
How it was run: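 Filter-based radioligand displacement with receptor extracted from HEK293 cells, read 1 hour after dosing by scintillation counting. Duplicate single-point screen at 25 uM; qualifying chemicals then run in concentration-response to 50 uM, analysed relative to DMSO.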

[12] = target: rat Serotonin, 5-Hydroxytryptamine Receptor 1 (5HT1), Non-Selective Binding, Htr1a (gene 24473) (UniProt P19327); assay: NVS_GPCR_r5HT1_NonSelective: NovaScreen (NVS) G Protein-Coupled Receptor Assay for rat Serotonin, 5-Hydroxytryptamine Receptor 1 (5HT1), Non-Selective Binding (AID 2283286)
How it was run: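 Rat cortical membranes, radioligand displacement, 1 h incubation, read by filter scintillation. Primary screen in duplicate at 25 uM. Hits (e.g. ≥30% inhibition) went to concentration-response up to 50 uM, fitted as loss of binding versus DMSO.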

[13] = system: rabbit Platelet Activating Factor Receptor (PAF), gene 100354046; assay: NVS_GPCR_rabPAF: NovaScreen (NVS) G Protein-Coupled Receptor Assay for rabbit Platelet Activating Factor Receptor (PAF) (AID 2283287)
How it was run: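 Rabbit platelet membrane preparation; radioligand displacement read by filter-based scintillation counting 1 h after dosing, loss of signal versus DMSO. Primary screen in duplicate at 25 uM, actives followed up in concentration series.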

[14] = target: rat Adrenergic, Alpha 1, Non-selective Receptor (Adra1), Adra1a (gene 29412) (UniProt P43140); assay: NVS_GPCR_rAdra1_NonSelective: NovaScreen (NVS) G Protein-Coupled Receptor Assay for rat Adrenergic, Alpha 1, Non-selective Receptor (Adra1) (AID 2283289)
How it was run: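 Rat forebrain membranes; radioligand displacement read by filter-based scintillation counting 1 h after dosing. Primary screen in duplicate at 25 uM; hits (e.g. ≥30% inhibition) rerun as concentration–response to 50 uM max. Fitted versus DMSO.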

[15] = target: human Opioid Receptor Mu (Opiate Mu), OPRM1 (gene 4988) (UniProt P35372); assay: NVS_GPCR_hOpiate_mu: NovaScreen (NVS) G Protein-Coupled Receptor Assay for human Opioid Receptor Mu (Opiate Mu) (AID 2283290);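 also: hits lower bound tracer signal versus DMSO meaning displacement of the ligand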
How it was run: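 Cell-free radioligand binding to membranes from CHO cells expressing the receptor; bound tracer measured by filter-based scintillation counting 2.5 hours after dosing. Loss of signal versus DMSO baseline reflects displacement; primary screen at 25 uM in duplicate, actives followed up in concentration series.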

[16] = target: guinea pig Bradykinin Receptor B2 (BK2), BDKRB2 (gene 100135486) (UniProt O70526); assay: NVS_GPCR_gBK2: NovaScreen (NVS) G Protein-Coupled Receptor Assay for guinea pig Bradykinin Receptor B2 (BK2) (AID 2283292)
How it was run: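 Radioligand displacement on guinea pig ileum membranes for 1 h, read by filter-based scintillation counting; loss of signal relative to DMSO. Compounds were screened in duplicate at 25 uM, and those passing the threshold were retested in concentration-response up to 50 uM.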

[17] = target: guinea pig Serotonin, 5-Hydroxytryptamine Receptor 4 (5HT4), HTR4 (gene 100135548) (UniProt O70528); assay: NVS_GPCR_g5HT4: NovaScreen (NVS) G Protein-Coupled Receptor Assay for guinea pig Serotonin, 5-Hydroxytryptamine Receptor 4 (5HT4) (AID 2283294)
How it was run: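 Guinea pig striatal membranes; radioligand competitive displacement, filtration and scintillation counting after 1 h. Primary screen in duplicate at 25 uM; actives then tested in concentration series; loss of binding signal fitted relative to DMSO.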

[18] = target: rat Serotonin, 5-Hydroxytryptamine Receptor (5HT), Non-Selective Binding, Htr1a (gene 24473) (UniProt P19327); assay: NVS_GPCR_r5HT_NonSelective: NovaScreen (NVS) G Protein-Coupled Receptor Assay for rat Serotonin, 5-Hydroxytryptamine Receptor (5HT), Non-Selective Binding (AID 2283295)
How it was run: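 Radioligand displacement on rat cortical membranes, 1 h incubation, filter-based scintillation counting. Primary duplicates at 25 uM, actives retested in concentration series; loss of signal fitted against DMSO as baseline.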

[19] = target: human Dopamine Receptor D4.4 (DRD4.4), DRD4 (gene 1815) (UniProt P21917); assay: NVS_GPCR_hDRD4.4: NovaScreen (NVS) G Protein-Coupled Receptor Assay for human Dopamine Receptor D4.4 (DRD4.4) (AID 2283264)
How it was run: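 Radioligand displacement on human DRD4.4 from CHO-derived membranes, 1 hour incubation, bound counts read by filtration and scintillation. Primary screen in duplicate at 25 uM; actives followed up in concentration series.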

[20] = target: Neuropeptide Y receptor type 2 (Homo sapiens) (UniProt P49146); assay: NVS_GPCR_hNPY2: NovaScreen (NVS) G Protein-Coupled Receptor Assay for human Neuropeptide Receptor Y2 (NPY2) (AID 2283277)
How it was run: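 Radioligand binding on membranes extracted from SK-N-MC cells, cell-free, read 1 h after dosing by filter-based scintillation counting. Loss of signal vs DMSO. Primary screen in duplicate at 25 uM; actives followed up in concentration-response up to 50 uM.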

Chain of human Neurokinin, NK2 Receptor, TACR2 (gene 6865) (P21452 whole entry, looked up): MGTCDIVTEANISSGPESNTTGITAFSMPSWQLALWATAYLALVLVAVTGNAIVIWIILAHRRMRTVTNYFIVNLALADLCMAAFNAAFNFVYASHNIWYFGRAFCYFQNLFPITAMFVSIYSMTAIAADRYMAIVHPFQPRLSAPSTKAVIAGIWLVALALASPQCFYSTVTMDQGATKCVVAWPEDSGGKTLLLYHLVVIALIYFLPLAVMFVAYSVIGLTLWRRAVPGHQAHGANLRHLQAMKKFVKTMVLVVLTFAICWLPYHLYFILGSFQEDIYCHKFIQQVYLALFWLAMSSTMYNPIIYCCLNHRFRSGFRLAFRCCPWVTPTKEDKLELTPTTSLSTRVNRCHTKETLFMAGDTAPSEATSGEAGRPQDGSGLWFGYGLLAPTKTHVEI
Chain of D(1A) dopamine receptor (Homo sapiens) (P21728 whole entry, looked up): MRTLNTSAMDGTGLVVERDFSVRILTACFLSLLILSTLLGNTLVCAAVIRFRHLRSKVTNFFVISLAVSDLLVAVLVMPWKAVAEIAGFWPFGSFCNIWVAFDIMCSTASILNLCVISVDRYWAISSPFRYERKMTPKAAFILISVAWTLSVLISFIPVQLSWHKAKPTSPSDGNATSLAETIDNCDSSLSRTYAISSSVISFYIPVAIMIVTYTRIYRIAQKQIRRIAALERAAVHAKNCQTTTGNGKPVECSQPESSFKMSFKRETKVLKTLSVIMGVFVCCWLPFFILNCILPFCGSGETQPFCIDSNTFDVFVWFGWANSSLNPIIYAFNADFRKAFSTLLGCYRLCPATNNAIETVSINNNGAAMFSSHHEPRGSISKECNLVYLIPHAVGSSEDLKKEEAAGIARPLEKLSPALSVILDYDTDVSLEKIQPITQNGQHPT
Chain of human Thromboxane A2 Receptor (TXA2), TBXA2R (gene 6915) (P21731 whole entry, looked up): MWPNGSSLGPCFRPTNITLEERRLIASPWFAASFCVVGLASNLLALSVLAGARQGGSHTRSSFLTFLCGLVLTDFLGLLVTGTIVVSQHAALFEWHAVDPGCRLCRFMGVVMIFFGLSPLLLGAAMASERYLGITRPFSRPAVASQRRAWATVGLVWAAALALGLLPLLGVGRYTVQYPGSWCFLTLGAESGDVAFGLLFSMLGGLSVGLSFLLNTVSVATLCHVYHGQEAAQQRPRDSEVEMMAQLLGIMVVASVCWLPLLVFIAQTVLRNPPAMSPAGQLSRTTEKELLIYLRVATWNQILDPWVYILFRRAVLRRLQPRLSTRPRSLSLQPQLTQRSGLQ
Chain of Muscarinic acetylcholine receptor M2 (Homo sapiens) (P08172 whole entry, looked up): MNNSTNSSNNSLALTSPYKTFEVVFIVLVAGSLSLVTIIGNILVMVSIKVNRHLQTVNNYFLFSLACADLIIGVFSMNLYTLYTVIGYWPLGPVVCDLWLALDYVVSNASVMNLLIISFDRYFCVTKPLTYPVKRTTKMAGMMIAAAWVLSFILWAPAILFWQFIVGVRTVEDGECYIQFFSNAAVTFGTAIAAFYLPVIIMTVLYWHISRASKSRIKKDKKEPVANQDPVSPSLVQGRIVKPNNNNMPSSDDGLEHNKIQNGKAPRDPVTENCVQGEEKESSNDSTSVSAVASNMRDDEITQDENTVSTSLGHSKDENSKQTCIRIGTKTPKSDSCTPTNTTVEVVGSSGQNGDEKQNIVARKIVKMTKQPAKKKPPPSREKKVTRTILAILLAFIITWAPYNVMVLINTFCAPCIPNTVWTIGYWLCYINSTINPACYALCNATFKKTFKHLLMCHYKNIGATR
Chain of human Opioid Receptor Mu (Opiate Mu), OPRM1 (gene 4988) (P35372 whole entry, looked up): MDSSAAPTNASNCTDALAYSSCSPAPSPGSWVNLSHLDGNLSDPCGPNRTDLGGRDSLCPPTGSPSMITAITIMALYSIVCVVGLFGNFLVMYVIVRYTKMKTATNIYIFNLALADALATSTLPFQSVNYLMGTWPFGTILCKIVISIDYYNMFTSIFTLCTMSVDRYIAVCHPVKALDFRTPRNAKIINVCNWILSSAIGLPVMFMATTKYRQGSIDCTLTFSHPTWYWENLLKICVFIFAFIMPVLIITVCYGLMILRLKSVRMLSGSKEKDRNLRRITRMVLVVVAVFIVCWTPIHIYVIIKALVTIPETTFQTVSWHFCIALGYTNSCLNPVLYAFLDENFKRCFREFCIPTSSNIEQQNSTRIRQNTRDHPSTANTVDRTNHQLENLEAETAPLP
Chain of human Dopamine Receptor D2 (DRD2), DRD2 (gene 1813) (P14416 whole entry, looked up): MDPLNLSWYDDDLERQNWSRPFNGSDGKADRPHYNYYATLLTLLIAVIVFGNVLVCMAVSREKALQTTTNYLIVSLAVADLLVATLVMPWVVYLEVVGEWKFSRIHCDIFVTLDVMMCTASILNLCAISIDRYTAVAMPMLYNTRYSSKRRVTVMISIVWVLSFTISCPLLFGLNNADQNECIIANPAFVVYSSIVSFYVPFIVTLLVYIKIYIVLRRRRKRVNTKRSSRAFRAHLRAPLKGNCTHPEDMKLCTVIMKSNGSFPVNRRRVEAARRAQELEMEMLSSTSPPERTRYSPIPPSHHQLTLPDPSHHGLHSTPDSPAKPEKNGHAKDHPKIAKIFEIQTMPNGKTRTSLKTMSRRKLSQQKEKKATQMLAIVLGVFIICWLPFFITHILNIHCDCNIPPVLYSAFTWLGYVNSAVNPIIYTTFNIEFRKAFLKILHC
Chain of guinea pig Bradykinin Receptor B2 (BK2), BDKRB2 (gene 100135486) (O70526 whole entry, looked up): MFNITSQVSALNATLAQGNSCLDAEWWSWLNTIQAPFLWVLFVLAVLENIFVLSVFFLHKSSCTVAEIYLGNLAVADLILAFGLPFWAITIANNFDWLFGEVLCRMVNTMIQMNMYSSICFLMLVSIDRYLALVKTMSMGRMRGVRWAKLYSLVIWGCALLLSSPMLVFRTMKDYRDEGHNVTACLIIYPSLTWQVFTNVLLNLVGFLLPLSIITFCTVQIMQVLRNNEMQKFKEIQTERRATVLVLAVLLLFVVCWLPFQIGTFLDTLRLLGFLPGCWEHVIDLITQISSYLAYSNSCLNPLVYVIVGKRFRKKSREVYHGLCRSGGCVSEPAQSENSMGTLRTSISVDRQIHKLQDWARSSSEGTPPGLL
Chain of guinea pig Serotonin, 5-Hydroxytryptamine Receptor 4 (5HT4), HTR4 (gene 100135548) (O70528 whole entry, looked up): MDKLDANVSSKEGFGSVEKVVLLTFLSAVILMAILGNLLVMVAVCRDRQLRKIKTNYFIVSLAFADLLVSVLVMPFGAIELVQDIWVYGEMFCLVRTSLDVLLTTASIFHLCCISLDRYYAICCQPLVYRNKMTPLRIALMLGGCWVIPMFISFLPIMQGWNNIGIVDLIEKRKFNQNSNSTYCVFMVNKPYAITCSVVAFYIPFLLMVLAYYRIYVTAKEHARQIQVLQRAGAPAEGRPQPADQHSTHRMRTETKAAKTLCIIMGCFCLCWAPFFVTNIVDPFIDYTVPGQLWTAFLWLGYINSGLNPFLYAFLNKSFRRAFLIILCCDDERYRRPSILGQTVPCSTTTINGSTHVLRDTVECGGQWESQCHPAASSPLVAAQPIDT
Chain of human Muscarinic, M4 Receptor, CHRM4 (gene 1132) (P08173 whole entry, looked up): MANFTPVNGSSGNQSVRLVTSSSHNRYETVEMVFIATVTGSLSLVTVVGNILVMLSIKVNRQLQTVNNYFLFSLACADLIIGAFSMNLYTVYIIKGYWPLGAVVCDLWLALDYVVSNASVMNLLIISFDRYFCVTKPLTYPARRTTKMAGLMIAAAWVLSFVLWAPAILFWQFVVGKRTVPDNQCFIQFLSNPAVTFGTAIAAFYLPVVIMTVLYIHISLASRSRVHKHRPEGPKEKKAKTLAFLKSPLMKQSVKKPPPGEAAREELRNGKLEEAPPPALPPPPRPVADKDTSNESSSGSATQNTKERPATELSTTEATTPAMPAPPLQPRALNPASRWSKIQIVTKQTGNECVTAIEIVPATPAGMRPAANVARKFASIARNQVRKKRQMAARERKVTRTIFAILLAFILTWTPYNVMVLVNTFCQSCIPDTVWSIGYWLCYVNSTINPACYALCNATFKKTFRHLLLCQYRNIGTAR
Chain of human Opioid Receptor Delta 1 (Opiate D1), OPRD1 (gene 4985) (P41143 whole entry, looked up): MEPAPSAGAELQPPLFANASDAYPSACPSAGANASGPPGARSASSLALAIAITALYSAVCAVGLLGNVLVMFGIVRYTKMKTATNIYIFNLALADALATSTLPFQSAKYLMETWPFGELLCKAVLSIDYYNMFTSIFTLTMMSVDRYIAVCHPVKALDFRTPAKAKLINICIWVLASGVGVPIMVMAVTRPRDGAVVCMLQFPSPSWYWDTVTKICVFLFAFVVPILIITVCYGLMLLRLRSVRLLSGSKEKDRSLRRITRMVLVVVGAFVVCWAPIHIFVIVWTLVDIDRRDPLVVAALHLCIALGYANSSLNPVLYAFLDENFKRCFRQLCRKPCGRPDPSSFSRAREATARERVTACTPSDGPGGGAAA
Chain of Muscarinic acetylcholine receptor M5 (Homo sapiens) (P08912 whole entry, looked up): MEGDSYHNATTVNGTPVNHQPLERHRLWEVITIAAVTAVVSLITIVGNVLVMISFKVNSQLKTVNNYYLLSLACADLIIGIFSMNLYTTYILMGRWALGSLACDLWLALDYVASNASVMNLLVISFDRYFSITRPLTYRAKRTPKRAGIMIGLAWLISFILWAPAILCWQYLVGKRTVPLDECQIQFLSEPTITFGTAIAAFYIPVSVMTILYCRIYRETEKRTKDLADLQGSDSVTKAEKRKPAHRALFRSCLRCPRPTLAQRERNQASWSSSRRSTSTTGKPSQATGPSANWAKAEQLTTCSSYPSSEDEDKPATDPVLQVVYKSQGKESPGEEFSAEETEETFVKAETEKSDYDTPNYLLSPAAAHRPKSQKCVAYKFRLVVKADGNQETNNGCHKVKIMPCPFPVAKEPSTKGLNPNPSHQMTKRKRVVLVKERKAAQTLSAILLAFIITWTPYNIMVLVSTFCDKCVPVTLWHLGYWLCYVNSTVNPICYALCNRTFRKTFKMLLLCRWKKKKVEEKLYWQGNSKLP

CC(=O)OCC=C(C)CCC=C(C)CCC=C(C)C
outcome [1]: inactive

COc1ccccc1NC(=O)CC(C)=O
outcome [2]: inactive

O=S1(=O)CC(Cl)(Cl)C(Cl)(Cl)C1
AC50 [1]: 20.1 µM (active) | outcome [3]: inactive | outcome [2]: inactive

O=C(c1ccc(OCCN2CCCCC2)cc1)c1c(-c2ccc(O)cc2)sc2cc(O)ccc12
AC50 [4]: 1.07 µM (active) | AC50 [1]: 0.948 µM (active) | outcome [5]: inactive | AC50 [6]: 2.92 µM (active) | AC50 [7]: 4.93 µM (active) | AC50 [8]: 3.7 µM (active) | AC50 [9]: 7.83 µM (active) | AC50 [3]: 3.58 µM (active) | AC50 [10]: 5.28 µM (active) | AC50 [11]: 0.982 µM (active) | AC50 [12]: 18.5 µM (active) | AC50 [13]: 12.1 µM (active) | AC50 [14]: 1.49 µM (active) | AC50 [15]: 711 nM (active) | outcome [16]: inactive | AC50 [17]: 4.36 µM (active) | AC50 [18]: 5.24 µM (active)

CCOC(=O)C=Cc1ccccc1
AC50 [6]: 38.6 µM (active)

CC(C)(C)c1cc(CCC(=O)OCCSCCOC(=O)CCc2cc(C(C)(C)C)c(O)c(C(C)(C)C)c2)cc(C(C)(C)C)c1O
outcome [2]: inactive

CC(C)(O)CCc1ccccc1
outcome [1]: inactive

Cc1cc(O)c(C)c(C)c1O
outcome [2]: inactive

Cc1cccc(O)c1
outcome [2]: inactive

Cc1cc(N)n(-c2ccccc2)n1
AC50 [6]: 13.9 µM (active)

CC(=O)c1cccnc1
outcome [6]: inactive

c1ccc2c(c1)-c1ccc3ccc4cccc5cc-2c1c3c45
outcome [1]: inactive | AC50 [15]: 3450 nM (active)

CC/C=C\C#N
outcome [2]: inactive

CC/C(=C(\c1ccccc1)c1ccc(OCCN(C)C)cc1)c1ccccc1
outcome [19]: inactive | outcome [4]: inactive | AC50 [6]: 19.3 µM (active) | AC50 [7]: 10.1 µM (active) | AC50 [8]: 7.13 µM (active) | AC50 [20]: 11.9 µM (active) | AC50 [3]: 6.84 µM (active) | outcome [3]: inactive | outcome [10]: inactive | AC50 [11]: 9.83 µM (active) | outcome [13]: inactive | outcome [15]: inactive | outcome [16]: inactive

C=C1CC[C@H]2O[C@]2(C)CC[C@@H]2[C@@H]1CC2(C)C
outcome [1]: inactive

CCCCOCCOCCO
outcome [3]: inactive

C#C[C@]1(O)CC[C@H]2[C@@H]3CCc4cc(O)ccc4[C@H]3CC[C@@]21C
AC50 [15]: 25 µM (active) and 6.05 µM (active) | outcome [15]: inactive | AC50 [17]: 2.64 µM (active)

N#CCCCC(C#N)CCC#N (stereo not drawn)
outcome [1]: inactive

CCC(=O)OC/C=C(\C)CCC=C(C)C
outcome [1]: inactive

O=C1OC2(c3ccc(O)cc3Oc3cc(O)ccc32)c2ccccc21
outcome [3]: inactive
